# Hits are enriched below; roughly 7.5% of the tested compounds scored in any of these assays.
# ELG1 genotox: inducers of genotoxicity in HEK293T ELG1-luciferase cells; Potency, µM (top dose mostly 46 µM), without a hit: at the top dose activity change, positive = activation, usual class: activators; actives 1.3% (n = 330,000); HEK293T ELG1-luciferase reporter, luminescence, 16 h; further: % of control where 0% means no effect; nearly all actives have a fitted effect of over 60% in size
#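 Luminescence read-out: rising ELG1-luciferase signal, reflecting elevated ELG1 protein under genetic stress, flags genotoxic compounds. Cells were treated for 16 hr at 37 °C before ONE-Glo detection.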
# SMN2 splice up: increases expression of the SMN2 splice variant | AID 1458 | Potency, µM (top dose mostly 46.1 µM), inactives show at the top dose activity change, positive = activation, actives largely listed as activators | HEK293 SMN2-luciferase splicing reporter, luminescence, 30-36 h | actives 2.8% (n = 210,000); further: % of control where 0% means no effect; nearly all actives have a fitted effect of over 55% in size
#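 HEK293 cells carry an SMN2 minigene-luciferase reporter in which exon 7 inclusion puts luciferase in frame. Cells were seeded at 2000 cells/well, attached for 10-12 hours, then exposed to compounds for 30-36 hours at 37C before ONE-Glo luminescence.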
# NPC1 promoter act: activators of NPC1 promoter | Huh7 NPC1 promoter luciferase reporter, 24 h | Potency, µM (titrated, usually from 9.22 µM), without a hit: top-dose activation, actives largely listed as activators | actives 2.4% (n = 320,000); further: % of control where 0% means no effect; nearly all actives have a fitted effect of over 60% in size
#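 Huh7 cells stably carrying NPC1 promoter–luciferase, plated in Opti-MEM with 10% FBS for 2 h, were exposed to compound in DMSO for 24 h at 37 °C; luciferase reagent was added for 10 min and luminescence read.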
# Rab9 promoter act: Rab9 promoter activation | Huh7 Rab9 promoter-luciferase reporter, luminescence, 24 h | Potency, µM (top dose mostly 9.22 µM), for the others: top-dose activation, negative = inhibition, most hits filed as activators | actives 2.8% (n = 320,000) | AID 485297; further: % of control where 0% means no effect; nearly all actives have a fitted effect of over 60% in size
#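 Quantitative HTS format; Huh7 Rab9-luciferase reporter cells (1500/well) receive compound 2 h post-plating, incubate 24 h at 37 °C, then get luciferase reagent for 10 min before luminescence reading.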
# FLuc counter: inhibits or activates purified firefly luciferase, miR-21 counter-screen | AID 588342 | purified FLuc, Km substrates, luminescence inhibition | actives 6.9% (n = 360,000) | Potency, µM (top dose mostly 57.5 µM), for inactives: top-dose activity change, negative = inhibition, actives largely listed as inhibitors;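 further: plate controls were vehicle for no effect and reference inhibitor for full effect; nearly all actives have a fitted effect of over 55% in size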
# Target sequence (P08659 whole entry, looked up): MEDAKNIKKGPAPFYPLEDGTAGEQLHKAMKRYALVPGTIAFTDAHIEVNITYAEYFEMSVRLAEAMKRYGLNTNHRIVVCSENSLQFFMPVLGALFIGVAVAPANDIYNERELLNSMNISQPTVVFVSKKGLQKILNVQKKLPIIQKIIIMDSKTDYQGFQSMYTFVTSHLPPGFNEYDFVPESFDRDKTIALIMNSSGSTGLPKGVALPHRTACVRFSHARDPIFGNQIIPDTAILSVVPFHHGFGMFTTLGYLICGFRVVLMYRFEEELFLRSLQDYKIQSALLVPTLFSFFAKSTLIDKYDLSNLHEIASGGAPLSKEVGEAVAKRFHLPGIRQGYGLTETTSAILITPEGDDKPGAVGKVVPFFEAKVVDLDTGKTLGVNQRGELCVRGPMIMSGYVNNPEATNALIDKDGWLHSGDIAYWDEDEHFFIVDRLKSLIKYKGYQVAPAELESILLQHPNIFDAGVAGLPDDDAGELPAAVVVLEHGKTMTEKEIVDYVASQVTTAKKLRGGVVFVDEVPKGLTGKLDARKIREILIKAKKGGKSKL
#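 Purified P. pyralis luciferase (10nM final) with 10uM D-luciferin and 10uM ATP (Km levels) in 50mM Tris acetate pH 7.5, 10mM Mg acetate, 0.01% Tween-20, 0.05% BSA; qHTS 6-point titration, ~60 µM downward; luminescence read.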
# KinaseGlo FLuc: blocks Kinase-Glo luciferase, a counter-screen artifact; Kinase-Glo luciferase, ATP luminescence, 8 min; actives 0.28% (n = 200,000); Potency, µM (doses to about 38.3 µM), for the others: at the highest dose activity change, negative = inhibition, most hits filed as inhibitors; Q27757; further: on the % scale 0 is the no-effect control and ±100 the full control effect; nearly all actives have a fitted effect of over 60% in size
#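 Kinase-Glo luciferase light output from ATP and luciferin was measured with 10 uM ATP, within the enzyme's linear range. Buffer: 50 mM imidazole pH 7.2, 50 mM KCl, 7 mM MgCl2, 0.01% Tween 20, 0.05% BSA; luminescence read after 8 min at ambient temperature.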
# * hit, by the source's call; ? = inconclusive; . = no result shown; [ ] = another dose, or the depositor's remark. The call rests on the fitted dose curve; in most records, active means well fitted curve in the direction sought with a large enough effect; inconclusive means small, poorly fitted or top-dose-only effect, or another doubt; inactive means no such curve, though single readings can be large; an effect the other way counts as inactive or inconclusive. Potency means the concentration at half of the fitted maximal effect.
SMILES,ELG1 genotox,SMN2 splice up,NPC1 promoter act,Rab9 promoter act,FLuc counter,KinaseGlo FLuc
Clc1ccccc1OCc1nc(-c2ccccn2)no1,4.6µM*,4.5µM*,0.45µM*,0.32µM*,1.9µM*,-12%
Cc1c(Br)cccc1NC(=O)c1sccc1-n1cccc1,-2%,-27%,1%,-4%,0%,0%
O=C(Nc1ccc2c(c1)OCO2)c1c(F)cccc1F,?,10µM*,3.5µM*,3.2µM*,12µM*,-1%
Cc1cccc(S(=O)(=O)Nc2cccc(-c3ccc(N4CCCCC4)nn3)c2)c1,.,.,.,.,3.4µM*,.
COc1ccc(C2=NS(=O)(=O)N(C)C(C(=O)NCc3ccc4c(c3)OCO4)=C2)cc1OC,-3%,.,-6%,1%,-20%,.
Nc1ccc(-c2nc3cc(N)ccc3o2)cc1,5.2µM*,.,0.4µM*,0.63µM*,2.7µM*,.
Cc1ccsc1C1C(C#N)=C(N)N(N(C)C)C2=C1C(=O)CC(C)(C)C2 (stereo not drawn),-7%,25µM*,-1%,-4%,0%,3%
COc1ccc(-c2cc(C)no2)cc1S(=O)(=O)NCCc1ccco1,0%,.,-3%,-2%,3%,.
COc1ccc(C(=O)/C=C/Nc2ccc(S(=O)(=O)Nc3onc(C)c3C)cc2)cc1,15%,19%,8%,-1%,7.6µM*,2%
CC(C)(C)c1ccc(C(=O)NC2=NC(c3cccc(F)c3)CC(=O)N2)cc1 (stereo not drawn),.,18%,.,.,2%,.
CCNC(=O)CN(Cc1ccccc1)S(=O)(=O)c1ccccc1,23µM*,0%,0%,0%,8%,-2%
Cc1ccc2oc(-c3ccccc3)cc(=O)c2c1,.,.,.,.,.,-5%
COc1ccc(-c2nnc(SCc3csc(N)n3)n2C)cc1,2%,.,1%,12%,1%,.
Cc1ccc2nc(-c3ccc(N4C(=O)CC(N5CCN(CCO)CC5)C4=O)cc3)sc2c1 (stereo not drawn),?,18%,11%,10%,8.5µM*,-3%
CCc1ccc(OCc2nc(-c3ccc(OC)cc3)no2)c(Br)c1,.,.,.,.,-19%,.
CCN1CCN(c2cc(C)c3cc(NC(=O)c4ccc(C)c(C)c4)ccc3n2)CC1,10%,.,21%,7%[1.84 µM],21µM*,.
CC(=O)N1c2ccc(S(=O)(=O)N3CCN(c4cc(Cl)ccc4C)CC3)cc2CC1C (stereo not drawn),.,.,.,.,-2%,.
O=C(Nc1ccccc1)C1=C[C@H](c2ccc(Br)cc2)C[C@H](OCc2ccc(CO)cc2)O1,-1%,.,0%,-4%,1%,.
O=C(N/N=C/c1cccs1)c1n[nH]c2c1CCCC2,?,.,?,0.1µM*,0.85µM*,.
O=C(O)CSc1cc(C(=O)c2ccccc2O)cn2c(=O)c3c4c(sc3nc12)CCCC4,12%,.,1%,2%,4.3µM*,.
O=C(N/N=C/c1ccc([N+](=O)[O-])s1)c1ccccc1,-7%,-45%,-11%,-23%,-15%,-2%
COc1ccc(C(=O)Nc2ccc3c(c2)OCCO3)cc1[N+](=O)[O-],14%,22%,18%,?,11µM*,2%
COc1cc(CNC23CC4CC(CC(C4)C2)C3)ccc1OCc1ccccc1,-6%,-50%,-2%,-14%,-2%,-3%
Nc1cccc2c1C(=O)N(CCOc1ccccc1F)C2=O,0.41µM*,.,0.35µM*,0.35µM*,0.76µM*,.
O=C(Nc1ccc(CN2CCS(=O)(=O)CC2)cc1)c1ccc(F)cc1,-2%,.,1%,-2%,-1%,.
SMILES,ELG1 genotox,SMN2 splice up,NPC1 promoter act,Rab9 promoter act,FLuc counter,KinaseGlo FLuc
CCOc1ccc(NC(=O)CCC(=O)NNC(=O)c2ccco2)cc1,-1%,-4%,-4%,-1%,-8%,1%
O=C(Nc1ccc(Br)cc1)c1cccn1-c1ncc(C(F)(F)F)cc1Cl,-1%,3%,6%,2%,0%,-3%
COc1ccccc1C(=O)Nc1ccc(OCC(=O)N2C(C)CCCC2C)cc1 (stereo not drawn),3%,.,1%,9%,8.5µM*,.
Cc1cccc(NC(=O)CSc2nnc(NC(=O)C3CCC3)s2)c1,-2%,.,1%,1%,-4%,.
O=C(C1CC1)N1CCN(c2nc3c(Cl)cccc3s2)CC1,.,.,.,.,-13%,.
CCOC(=O)c1ccc(NC(=O)Nc2cccc(OCc3cc(=O)n4ccc(C)cc4n3)c2)cc1,.,.,.,.,-9%,.
CC(C)c1nc2ccc(C(=O)NC(C)c3ccccc3)cc2o1 (stereo not drawn),.,.,.,.,5%,.
CC(C)CNS(=O)(=O)c1ccc(OCC(=O)NCC2CCCO2)c(Cl)c1 (stereo not drawn),-2%,-4%,-1%,-6%,-2%,5%
CCN(c1ccc(NS(=O)(=O)c2cc(Cl)ccc2Cl)cc1)C(C)C,5%,-25%,0%,13%,-2%,2%
COC(=O)c1ccc(OC(=O)/C=C/c2ccco2)cc1,3%,.,0%,1%,2.4µM*,.
O=S(=O)(NCC1CCCO1)c1cnc(Cl)c(Br)c1 (stereo not drawn),1%,7%,0%,-3%,-2%,1%
O=C(NCCc1ccc(F)cc1)c1cccc(NC(=O)c2ccccc2)c1,-3%,.,13%,12%,?,.
CCOC(=O)c1ccc(N/C=C2\CCCCC2=O)cc1,2.3µM*,?,4µM*,2.5µM*,2.7µM*,-3%
CC(C)S(=O)(=O)C1=NSC2=NC(=O)/C(=C\c3ccc(-c4ccccc4)o3)C(=N)N21,-6%,23%,1%,-14%,?,3%
COc1ccc(S(N)(=O)=O)cc1C(=O)OCCCOC(=O)c1cc(S(N)(=O)=O)ccc1OC,7.3µM*,.,-15%,-16%,-2%,.
Cc1ccc(O)c(N/C=C/C(=O)c2ccc(F)cc2)c1,21µM*,.,1%,-3%,2.4µM*,.
Cc1ccc(N2C(=O)c3ccccc3C2C(=O)c2ccc(O)cc2O)cc1 (stereo not drawn),-4%,?,2%,-1%,-5%,1%
COc1ccc(NC(=O)C(=O)NCC(c2cccnc2)N2CCc3ccccc3C2)cc1 (stereo not drawn),.,.,.,.,0.38µM*,.
Cc1ccc(-c2csc(NC(=O)c3ccno3)n2)cc1,?,-20%,25%,28%,21µM*,4%
O=C(Nc1ccc(S(=O)(=O)NC2=NCCCCC2)cc1)c1ccc2ccccc2n1,5%,-27%,-3%,-4%,?,2%
CCc1nnc(NC(=O)c2cccc(OC)c2)s1,?,16µM*,3.2µM*,3.2µM*,8.5µM*,-1%
O=C(NCCC1=CCCCC1)c1ccc2c(c1)N(Cc1cccc(Cl)c1)C(=O)c1ccccc1S2=O (stereo not drawn),.,.,.,.,-9%,.
CN(C)c1ccc(NC(=O)CCSc2nc(-c3ccco3)cc(C(F)(F)F)n2)cc1,.,3%,.,.,9.5µM*,.
O=C(OCC#CCNc1nnc(-c2cccc3ccccc23)o1)c1cccs1,.,.,-2%,2%,3%,.
Cc1c(NC(=O)c2ccc3nsnc3c2)cccc1[N+](=O)[O-],-5%,.,-6%,3%,0%,.
